Experiment [1] can be described thus: qHTS assay to identify small molecule antagonists of the estrogen related receptor (ERR) signaling pathway from Tox21 library - cell viability counter screen (AID 1224834). Further: nearly all actives have a fitted effect of over 30% in size. In a few lines:
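CellTiter-Fluor fluorescence, read after 30 min at 37 C, measures viability of ERR cells. Cells plated at 2,000/well and incubated 6 h before pin-tool compound addition, then exposed 17.5 hours at 37 C.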
For orientation: qHTS replaces the single test concentration by a dilution series.

Experiment [2] has as its target Luciferin 4-monooxygenase (Photinus pyralis) (UniProt P08659). The experiment in a line: qHTS assay to identify small molecule inhibitors of firefly luciferase (AID 1224835). Further: nearly all actives have a fitted effect of over 25% in size. Further: potency means the concentration at half of the fitted maximal effect. On activity change, negative = inhibition: series mostly up to about 120 µM. In a few lines:
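Quantitative HTS format; KM concentrations of both substrates. Purified P. pyralis FLuc activity quantified from luminescence images.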

Experiment [3] can be described thus: qHTS assay to identify small molecule agonists of the constitutive androstane receptor (CAR) signaling pathway - cell viability counter screen (AID 1224836). Further: series mostly up to about 92 µM; nearly all actives have a fitted effect of over 45% in size. In a few lines: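 HepG2-CYP2B6-hCAR, 2500 cells/well, 4 h pre-incubation; cpd 15 conc + PK11195 0.75 uM final; 23 h, 37 C/5% CO2; CellTiter-Fluor, fluorescence.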
Experiment [4] is described as follows: qHTS assay to identify small molecule antagonists of the constitutive androstane receptor (CAR) signaling pathway - cell viability counter screen (AID 1224837). Further: series mostly up to about 92 µM; nearly all actives have a fitted effect of over 45% in size. In a few lines: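 Cytotoxicity counter-screen: CellTiter-Fluor fluorescence after 23 h compound exposure (15-point qHTS) in double-stable HepG2-CYP2B6-hCAR cells, with 50 nM CITCO added.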
For experiment [5], the target named is Nuclear receptor subfamily 1 group I member 3 (Homo sapiens) (UniProt Q14994). Kind of experiment: qHTS assay to identify small molecule antagonists of the constitutive androstane receptor (CAR) signaling pathway (AID 1224838).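 Further: HepG2 cells stably expressing hCAR with CYP2B6 luciferase reporter stimulated by CITCO; nearly all actives have a fitted effect of over 40% in size.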 In a few lines:
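Antagonism measured as luciferase signal (ONE-Glo, 30 min, room temperature) in CAR-stimulated cells: HepG2-CYP2B6-hCAR double-stable line exposed 24 hr at 37 C to compound in a 15-point series plus 50 nM CITCO.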

The target is the same in experiment [6]. Kind of experiment: qHTS assay to identify small molecule agonists of the constitutive androstane receptor (CAR) signaling pathway (AID 1224839). Further: nearly all actives have a fitted effect of over 15% in size. Further: potency means the concentration at half of the fitted maximal effect.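 On activation: HepG2 cells stably carrying human CAR and a CYP2B6 luciferase reporter; series mostly up to about 92 µM.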 In a few lines:
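HepG2-CYP2B6-hCAR cells, 2500/well, 4 h pre-incubation; compounds 15 conc.; PK11195 0.75 uM final; 24 h, 37 C/5% CO2; ONE-Glo luciferase read.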

Experiment [7] in a line: qHTS assay to identify small molecule antagonists of the estrogen related receptor signaling pathway with the pleiotropic PPARgamma coactivator (PGC) from Tox21 10K library - cell viability counter screen (AID 1224840; active means well fitted cell-killing curve with a large enough effect in the repeat runs, not every such curve was filed as active; further: nearly all actives have a fitted effect of over 40% in size). In a few lines:
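Counter-screen for cytotoxicity: after 17.5 h compound exposure at 37 C, CellTiter-Fluor reagent added to PGC/ERR cells for 30 min and fluorescence read. Cells were seeded at 2,000 per well 6 h before dosing.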

Experiment [8] can be described thus: qHTS assay to identify small molecule antagonists of the estrogen related receptor signaling pathway with the pleiotropic PPARgamma coactivator (PGC) from Tox21 10K library (AID 1224841; call rule not given here; further: series mostly up to about 92 µM; actives are mostly falling curves and most rising ones were filed inactive; nearly all actives have a fitted effect of over 50% in size). In a few lines: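 Luminescence (One-Glo, 30 min at room temperature) after 18 h compound treatment at 37 C of PGC/ERR reporter cells plated at 2,000 cells/well and settled 6 h beforehand.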

Experiment [9] in a line: qHTS assay to identify small molecule agonists of the estrogen related receptor signaling pathway with the pleiotropic PPARgamma coactivator (PGC) from Tox21 10K library (AID 1224842). Further: nearly all actives have a fitted effect of over 15% in size. Put shortly:
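PGC/ERR reporter cells (NTP line) were seeded 2,000 per well, rested 6 h at 37 C/5% CO2, then pin-dosed with compounds in DMSO for 18 h at 37 C; luciferase read by One-Glo luminescence after 30 min at room temperature.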

Molecules are shown by their SMILES. Results filed as inconclusive are left out. Unmarked numbers belong to inactive results. Activity calls are given as the source filed them. Unless noted, the call rests on the fitted dose curve; in most records, active means well fitted curve in the direction sought with a large enough effect in the repeat runs; inconclusive means weak or mixed curves; inactive means no such curve, though single readings can be large; an effect the other way counts as inactive or inconclusive.
On the % scale 0 is the no-effect control and ±100 the full control effect.

Luciferin 4-monooxygenase (Photinus pyralis), sequence (P08659 whole entry, looked up): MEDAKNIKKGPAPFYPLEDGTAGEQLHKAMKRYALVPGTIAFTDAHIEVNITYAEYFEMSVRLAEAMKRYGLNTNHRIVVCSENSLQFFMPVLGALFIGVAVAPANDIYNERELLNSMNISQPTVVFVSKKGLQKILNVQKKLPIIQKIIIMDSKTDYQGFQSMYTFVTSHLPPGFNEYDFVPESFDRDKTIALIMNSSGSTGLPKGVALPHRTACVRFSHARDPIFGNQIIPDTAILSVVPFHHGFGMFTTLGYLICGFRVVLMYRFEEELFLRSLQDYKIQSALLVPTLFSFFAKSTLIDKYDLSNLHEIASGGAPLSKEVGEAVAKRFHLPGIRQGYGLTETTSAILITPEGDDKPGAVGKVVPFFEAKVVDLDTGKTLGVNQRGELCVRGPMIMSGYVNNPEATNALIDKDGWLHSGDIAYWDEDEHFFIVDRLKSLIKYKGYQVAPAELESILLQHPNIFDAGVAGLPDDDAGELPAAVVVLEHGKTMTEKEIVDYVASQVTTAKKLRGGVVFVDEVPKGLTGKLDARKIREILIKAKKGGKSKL
Nuclear receptor subfamily 1 group I member 3 (Homo sapiens), sequence (Q14994 whole entry, looked up): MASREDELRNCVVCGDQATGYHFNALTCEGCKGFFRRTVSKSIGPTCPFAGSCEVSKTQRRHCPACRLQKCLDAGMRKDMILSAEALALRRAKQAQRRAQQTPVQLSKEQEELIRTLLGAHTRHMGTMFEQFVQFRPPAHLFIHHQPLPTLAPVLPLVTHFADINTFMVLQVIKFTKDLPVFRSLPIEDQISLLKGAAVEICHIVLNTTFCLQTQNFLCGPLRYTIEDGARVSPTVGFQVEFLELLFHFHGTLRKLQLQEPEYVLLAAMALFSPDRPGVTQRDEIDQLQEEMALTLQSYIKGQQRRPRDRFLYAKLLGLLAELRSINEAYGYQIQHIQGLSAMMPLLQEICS

Take `Cc1ccccc1OCC(O)CO` (stereo not given): the Potency entry in [1], in experiment [2], in experiment [3], in experiment [4], in experiment [6] and in [8] was “inactive” each time. Further, the molecule was called inactive in [5], in experiment [7] and in [9].
Regarding `CC(=O)c1ccc2c(c1)Cc1ccccc1-2`, the Potency result in [1], in experiment [3] and in experiment [4] was “inactive” in each case. The values for the Potency in [2] and in experiment [6] were 25.2 µM (active) and 54.5 µM (active), respectively. Also, the outcome in [5] and in experiment [7] was inactive.
As for `CCCCNC1CC(C)(C)NC(C)(C)C1`, the Potency entry in experiment [1], in experiment [2], in [3], in experiment [4], in [6] and in [8] was “inactive” in each case. In addition, the call in [5], in [7] and in experiment [9] was inactive.
As to `C=C(C)C(=O)OCCN(CC)CC`, the Potency entry in experiment [1], in experiment [2], in [3], in experiment [4] and in experiment [6] was “inactive” throughout. In addition, the result in experiment [5] and in experiment [7] was inactive.
Take `OCCC(F)(F)C(F)(F)C(F)(F)C(F)(F)C(F)(F)C(F)(F)C(F)(F)C(F)(F)F`: the Potency entry in experiment [1], in experiment [2], in [3], in [4], in experiment [6] and in [8] was “inactive” in each case. The outcome in experiment [5] and in experiment [7] was inactive.
With `O=C(O)C(=O)Cc1ccccc1`, the Potency entry in experiment [1], in [2], in [3], in [4] and in [6] was “inactive” each time. Besides, the molecule was called inactive in experiment [5] and in experiment [7].
For `Cc1cccc(OCC(O)CNC(C)(C)C)c1C` (stereo not given), the Potency result in experiment [1], in experiment [2], in experiment [3], in experiment [4] and in experiment [6] was “inactive” throughout. In addition, the molecule was called inactive in experiment [5] and in experiment [7].
Take `O=C(O)Cc1cn(-c2ccccc2)nc1-c1ccc(Cl)cc1`: the Potency entry in experiment [1], in experiment [2], in experiment [3], in experiment [4] and in experiment [6] was “inactive” in each case. The call in experiment [5] and in experiment [7] was inactive.
As for `CO[C@@H]1[C@@H](OC(N)=O)[C@@H](O)[C@H](Oc2ccc3c(O)c(NC(=O)c4ccc(O)c(CC=C(C)C)c4)c(=O)oc3c2C)OC1(C)C`, the Potency entry in experiment [1], in experiment [2], in [3], in [4], in [6] and in experiment [8] was “inactive” each time. The call in experiment [5], in [7] and in experiment [9] was inactive.
In the case of `OCCN(CCO)c1cccc(Cl)c1`, the Potency entry in [1], in [2], in experiment [3], in [4] and in [6] was “inactive” throughout. Further, the outcome in [5] and in experiment [7] was inactive.
Consider `CNS(=O)(=O)CCc1ccc2[nH]cc(C3CCN(C)CC3)c2c1`, for which the Potency entry in experiment [1], in experiment [2], in [3], in [4] and in experiment [6] was “inactive” in each case. Besides, the result in experiment [5] and in [7] was inactive.
Consider `C[C@H](CCC(=O)O)[C@H]1CC[C@H]2[C@@H]3C(=O)C[C@@H]4CC(=O)CC[C@]4(C)[C@H]3CC(=O)[C@]12C`, for which the Potency entry in experiment [1], in [2], in experiment [3], in experiment [4], in [6] and in experiment [8] was “inactive” each time. The molecule was called inactive in [5], in [7] and in [9].
Consider `CN(C)CCOCCO`, for which the Potency result in experiment [1], in experiment [2], in experiment [3], in experiment [4], in experiment [6] and in experiment [8] was “inactive” each time. Also, the outcome in experiment [5], in experiment [7] and in [9] was inactive.
For the molecule `C[Si](C)=O`, the viability change, negative = cytotoxic in [1] was 2.07% [at 8.39 µM]; in experiment [3], 2.34% [at 8.39 µM]; in experiment [7] it was 10.2% [at 8.39 µM]. The activity change, negative = inhibition in experiment [2] is 5.26% [at 10.5 µM]. For the same molecule, in experiment [4], the activity change, negative = cytotoxicity was 1.39% [at 8.39 µM]. The figures for the activity, negative = inhibition in experiment [5] and in experiment [8] were -3.72% [at 8.39 µM] and -4.65% [at 8.39 µM], respectively. The activation in [6] is -0.11% [at 8.39 µM]; in experiment [9], -1.46% [at 8.39 µM].
For `Cc1cc(Cl)c(C)cc1Cl`, the Potency result in [1], in experiment [2], in [3], in experiment [4], in experiment [6] and in experiment [8] was “inactive” in each case. In addition, the molecule was called inactive in [5], in [7] and in experiment [9].
Consider `Cc1nc2n(c(=O)c1CCN1CCC(c3noc4cc(F)ccc34)CC1)CCC[C@H]2O`, for which the viability change, negative = cytotoxic in experiment [1] was 0.131% [at 19 µM]; in [3], 2.64% [at 19 µM]; in [7], 11.2% [at 19 µM]. Besides, the activity change, negative = inhibition in experiment [2] is 0.0649% [at 23.6 µM]. Besides, the activity change, negative = cytotoxicity in experiment [4] is 1.56% [at 19 µM]. The activity, negative = inhibition in experiment [5] was 20.8% [at 19 µM]; in experiment [8], -0.225% [at 19 µM]. The results for the activation in experiment [6] and in experiment [9] were -1.43% [at 19 µM] and -0.0623% [at 19 µM], respectively.
On to `O=S(=O)(O)CCN1CCN(CCO)CC1`, for which the Potency result in experiment [1], in experiment [2], in experiment [3], in experiment [4], in experiment [6] and in experiment [8] was “inactive” in each case. For the same molecule, the molecule was classed as inactive in [5], in experiment [7] and in experiment [9].
With `CCCC/C=C\CCCCCCCCCC=O`, the Potency result in experiment [1], in experiment [2], in experiment [3], in experiment [4], in [6] and in experiment [8] was “inactive” in each case. For the same molecule, the result in [5], in experiment [7] and in experiment [9] was inactive.
For the molecule `Nc1ncnc(Nc2ccccc2)n1`, the Potency result in experiment [1], in experiment [2], in experiment [3] and in experiment [4] was “inactive” each time. The molecule was classed as inactive in experiment [5] and in experiment [7].
With `C=C(C)C(=O)OCc1ccccc1`, the Potency result in [1], in [2], in experiment [3], in experiment [4] and in experiment [8] was “inactive” in each case. Also, the outcome in experiment [5], in experiment [7] and in experiment [9] was inactive.
Turning to `CC(=O)Nc1ccc(S(=O)(=O)Cl)cc1`, the Potency entry in experiment [1], in experiment [2], in experiment [3], in [4] and in [6] was “inactive” in each case. In addition, the call in [5], in [7] and in [9] was inactive.
In the case of `CCCCC(CC)COCCO` (stereo not given), the Potency entry in experiment [1], in experiment [2], in experiment [3], in [4], in experiment [6] and in experiment [8] was “inactive” throughout. Also, the molecule was called inactive in [5], in experiment [7] and in [9].
In the case of `CCCCNc1ccc(C(=O)OCCN(C)C)cc1`, the Potency entry in experiment [1], in experiment [2], in [3] and in experiment [4] was “inactive” each time. Further, the molecule was called inactive in experiment [5] and in experiment [7].
Consider `CCCOC(=O)C(C)O` (stereo not given), for which the Potency result in experiment [1], in experiment [2], in experiment [3] and in experiment [4] was “inactive” throughout. Also, the result in experiment [5] and in experiment [7] was inactive.
`NNc1nnc(NN)c2ccccc12`: the Potency result in [1], in experiment [3] and in experiment [4] was “inactive” throughout. Also, the Potency in [2] was 17.4 µM (active). The molecule was called inactive in experiment [5] and in experiment [7].
With `COCCOCCOCCOCCOCCO`, the Potency entry in [1], in experiment [2], in experiment [3], in [4] and in experiment [8] was “inactive” throughout. In addition, the call in experiment [5], in experiment [7] and in experiment [9] was inactive.
In the case of `CC(CO)c1ccccc1` (stereo not given), the Potency entry in experiment [1], in [2], in [3] and in experiment [4] was “inactive” each time. Also, the molecule was classed as inactive in experiment [5] and in [7].

These data come from PubChem BioAssay (Tox21).
